# Marburg entry inh = Marburg virus entry inhibition; Potency, µM (titrated, usually from 37.8 µM), inactives show at the highest dose activity change, negative = inhibition, usual class: inhibitors; 1.8% of 300,000 active; AID 540276; Marburg virus pseudotyped entry inhibition, cell reporter; calls by dose curve; tested in HEK293 cells; also: potency is read from the fitted curve at half-maximal effect
# FMDV antiviral = foot and mouth disease virus antiviral activity. FMDV antiviral cell-based qHTS. Potency, µM (highest dose often 57.9 µM), for the others: at the highest dose activity change, negative = inhibition, most hits filed as inhibitors. 1.2% of 410,000 active. AID 1159524; calls by dose curve; tested in HEK293T cells; also: read-out not given here; potency is read from the fitted curve at half-maximal effect; nearly all actives have a fitted effect of over 45% in size
# Vaccinia Venus = inhibitors of vaccinia virus (Venus reporter) | Vaccinia virus Venus reporter expression, fluorescence | Potency, µM (doses to about 36.5 µM), inactives show at the highest dose activity change, negative = inhibition, actives largely listed as inhibitors | 0.46% of 330,000 active; calls by dose curve; tested in A549 cells; also: potency is read from the fitted curve at half-maximal effect; nearly all actives have a fitted effect of over 30% in size
# VACV mCherry inh = inhibitors of vaccinia virus infection (mCherry reporter signal); Vaccinia virus mCherry reporter infection, fluorescence; Potency, µM (series often up to 36.5 µM), inactives show at the highest dose activity change, negative = inhibition, actives largely listed as inhibitors; 0.63% of 310,000 active; calls by dose curve; tested in A549 cells; also: potency is read from the fitted curve at half-maximal effect; nearly all actives have a fitted effect of over 35% in size
# HCMV antiviral = blocks human cytomegalovirus replication; HFF cells, HCMV-luciferase reporter, 72 h; stronger effect = lower value; activity change, negative = inhibition, % at 57.5 µM; 4.5% of 410,000 active; AID 1259415; in the data active = activity change below about -60%; inconclusive = no clear call, values can overlap the other calls; inactive = above about -39%
#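 HFF cells seeded 16 h at 37C, treated with compounds, infected with luciferase-reporter HCMV at MOI 1 PFU/cell; luciferase read at 72 h post infection, normalized to buffer-only and Salinomycin controls.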
# Lassa entry inh = inhibitors of Lassa virus binding or cell entry; Lassa virus pseudotype entry inhibition, cell reporter; Potency, µM (doses to about 37.9 µM), inactives show top-dose activity change, negative = inhibition, most hits filed as inhibitors; 1.2% of 300,000 active; AID 540256; calls by dose curve; tested in HEK293 cells; also: potency is read from the fitted curve at half-maximal effect; nearly all actives have a fitted effect of over 50% in size
# Starred values were filed as active, the others as inactive; i = inactive; ? = inconclusive; nt = no result shown; [ ] = another dose, or the depositor's remark. Sampled rows, rich in hits. Any-hit rate of the full collection: about 6.5%. % is scaled to controls: 0 for no effect and ±100 for the full control effect.
SMILES,Marburg entry inh,FMDV antiviral,Vaccinia Venus,VACV mCherry inh,HCMV antiviral,Lassa entry inh
O=c1c2ccccc2[se]n1-c1ccccc1,18.3µM*,10.5%,-8.8%,-3.3%,-67.0*,14.6µM*
Cn1c(SCC(=O)N/N=C/c2ccc([N+](=O)[O-])s2)nnc1-c1ccccc1,?,?,?,28.2µM*,-90.9*,?
CC(=O)CCC(=O)N1CCC(n2c(C3CCCO3)nc3cc(C(F)(F)F)ccc32)CC1 (stereo not drawn),nt,-8.6%,-28.9%,-7.2%,nt,nt
Cc1ccc(/C=C/C(=O)c2ccc([N+](=O)[O-])o2)cc1,nt,?,?,-22.9%,-79.2*,nt
CCc1ccc2oc(-c3cc(N)ccc3Cl)nc2c1,-27.0%,-77.5%,-10.4%,-6.6%,47.4,-7.2%
O=C1NN(c2ccccc2)C(=O)/C1=C/c1ccc(-c2ccc(C(=O)O)cc2)o1,nt,2.8%,nt,nt,8.5,nt
CC(C)C(C(=O)NC1CCCCC1)N1C(=O)C(=O)c2ccccc21 (stereo not drawn),nt,nt,nt,nt,15.0,nt
CCCn1nc(C(=O)NC2CCCCCC2)c2ccccc2c1=O,-27.6%,-8.8%,-19.1%,-4.1%,?,-1.2%
COc1ccc(NC(=O)C(=O)NCC(c2cccnc2)N2CCc3ccccc32)cc1OC (stereo not drawn),nt,-21.8%,-14.0%,-25.6%,11.3,5.4%[46.1 µM]
Cc1ccc([N+](=O)[O-])cc1N=Nc1c(-c2ccc([N+](=O)[O-])cc2)[nH]n(C(N)=S)c1=O,nt,2.51µM*,nt,nt,nt,nt
CCc1ccc(NC(=O)C(NS(=O)(=O)c2cccs2)C(C)C)cc1 (stereo not drawn),-35.7%[46.1 µM],-14.9%,0.8%,1.6%,-2.6,0.7%[46.1 µM]
COc1cccc(NC(=O)Cn2c3ccc(F)cc3c3nc4n(c(=O)c32)CCCS4)c1,?,-6.8%,-7.0%,-5.1%,-61.3*,?
Cc1ncoc1C(=O)Nc1ccc(Oc2ccccc2)cc1,17.1%,1.7%,nt,nt,-33.0,1.4%
COc1ccc(CN2CCC3(CC2)c2ccccc2[C@@H](NC(=O)c2ccccc2OC)[C@@H]3O)cc1O,nt,-9.0%,-12.1%,-22.8%,nt,nt
CC(CN(C)C)CN1c2ccccc2CCc2ccccc21 (stereo not drawn),13µM*,?,?,-27.4%,?,?
CC(=O)N1CCC[C@@]2(CCN(c3ncccn3)C2)C1,nt,-1.2%,nt,nt,nt,nt
COc1ccccc1C(=O)NCCOc1ccc(C(C)(C)C)cc1,nt,-19.4%,nt,nt,-14.9,nt
Cc1cc(C(=O)N/N=C2\CC(=O)c3ccccc32)c(C)n1-c1ccccc1,?,-3.9%,-6.6%,?,60.2,?
COc1ccccc1CNC(=O)C/C(C)=N/NC(=O)Cc1ccc(OC)c(OC)c1,17.2%,-22.7%,-7.8%,i,-65.6*,-6.1%
CCCCn1c(N)c(N(CCC(C)C)C(=O)CCCc2nc3ccccc3s2)c(=O)[nH]c1=O,nt,-5.1%,nt,nt,26.4,nt
Cc1cccc(CN2CCN(C(=O)CCl)CC2)c1,?,35.5µM*,-9.0%,i,-34.2,?
CCOC(=O)c1c(CN(C)C)n(-c2ccc(C)cc2)c2cc(Br)c(O)cc12,?,-15.6%,?,?,-7.3,?
C[C@@H]1CN(Cc2ccc3c(c2)CN(Cc2cccn2-c2ccc(Cl)cn2)CCO3)C[C@H](C)O1,nt,0.6%,1.7%,-16.0%,nt,nt
CCN(CC)CCCN(C(=O)c1ccc(Br)cc1)c1nc(-c2ccc(OC)cc2)cs1,3.55µM*,-8.4%,-16.7%,?,-36.3,?
COc1cc(=O)n2c(c1C(=O)NCc1ccc3c(c1)OCO3)CCN(C(=O)c1ccc(C)cc1)CC2,nt,10.3%,0.0%,i,nt,nt
SMILES,Marburg entry inh,FMDV antiviral,Vaccinia Venus,VACV mCherry inh,HCMV antiviral,Lassa entry inh
CC(Sc1nnnn1C)C(=O)Nc1ccccc1-c1ccccc1 (stereo not drawn),-2.2%,nt,-17.9%,-18.6%,?,2.4%
O=C(COc1nsnc1N1CCOCC1)N/N=C/c1ccccc1O,?,-3.6%,?,22.4µM*,38.6,?
Cn1c(SCC(=O)N2CCN(c3ccccc3)CC2)nnc1-c1cc2ccccc2o1,?,3.55µM*,nt,nt,-65.9*,-20.4%
Cc1ccccc1NC(=O)c1sc(Cl)nc1C,-3.6%,-2.5%,?,10µM*,-7.3,0.9%
CC1CCN(C(=O)c2scc3c2OCCO3)CC1,25.6%,2.2%,0.8%,-6.4%,-63.2*,-0.1%
CC1(C)CC[C@]2(C(=O)O)CC[C@]3(C)C(=CC[C@@H]4[C@@]5(C)CC[C@H](O[C@@H]6O[C@H](C(=O)O)[C@@H](O)[C@H](O[C@@H]7OC[C@H](O)[C@H](O)[C@H]7O)[C@H]6O)C(C)(C)[C@@H]5CC[C@]43C)[C@@H]2C1,nt,-66.2%,7.94µM*,?,-100.4*,nt
CC(C)C(NC(=O)c1ccc(Cl)cc1Cl)C(=O)N1CCN(S(=O)(=O)c2ccccc2)CC1 (stereo not drawn),?,-11.2%,-11.7%,-19.7%,26.7,19.8%[46.1 µM]
O=C(Nc1nc2ccccc2s1)c1ccc(N2CCCCC2)c([N+](=O)[O-])c1,?,-50.0%,-24.3%,-12.5%,-71.5*,?
CC1CCN(S(=O)(=O)c2nnc(NC(=O)c3ccc(C(C)C)cc3)s2)CC1,nt,12.6%,-17.0%,-5.9%,8.3,9.4%[46.1 µM]
CCCOc1ccc(CNC(=O)C(NS(=O)(=O)c2cccs2)C(C)C)cc1 (stereo not drawn),nt,3.2%,-1.7%,-7.5%,-3.1,-16.8%[46.1 µM]
Cc1ccc2c(c1)N(CCC(=O)NC(C)C)C(=O)CO2,?,0.0%,-4.9%,-13.4%,-75.8*,13.0%
Nc1c2ccccc2nc2ccccc12,?,?,10µM*,?,-99.4*,?
CCOc1ccc(C(C(=O)NCC2CCCO2)N(Cc2cccs2)C(=O)c2snc(C(N)=O)c2N)cc1 (stereo not drawn),-16.6%[46.1 µM],-16.5%,6.3%,27.7%,-68.0*,?
Cc1ccc2c(c1)C1CN(C)CCC1N2C(=S)NC(=O)c1ccc(Br)cc1 (stereo not drawn),nt,?,nt,nt,-62.3*,nt
N=c1c2c(n(Cc3ccc(Cl)c(Cl)c3)c3c1CCC3)CCCC2,?,?,?,nt,-86.4*,?
CCCCCCOc1ccc(/C(C)=N/NC2=NCCN2)cc1,nt,-17.7%,nt,nt,-96.2*,nt
